# VACV Venus inh: qHTS for Stage-Specific Inhibitors of Vaccinia Orthopoxvirus: Venus Reporter Primary qHTS | Vaccinia virus Venus reporter expression, fluorescence | Potency, µM (highest dose often 36.5 µM), for the others: at the highest dose activity change, negative = inhibition, actives largely listed as inhibitors | hit rate 0.46% among 330,000; calls by dose curve; tested in A549 cells; also: nearly all actives have a fitted effect of over 30% in size
# Vaccinia mCherry: qHTS for Stage-Specific Inhibitors of Vaccinia Orthopoxvirus: mCherry Reporter Primary qHTS | Vaccinia virus mCherry reporter infection, fluorescence | Potency, µM (doses to about 36.5 µM), for the others: top-dose activity change, negative = inhibition, usual class: inhibitors | hit rate 0.63% among 310,000 | AID 720579, 2013; calls by dose curve; tested in A549 cells; also: nearly all actives have a fitted effect of over 35% in size
# HCV inhibitor: qHTS Assay for Inhibitors of Hepatitis C Virus (HCV); hit rate 3.4% among 340,000; Huh7.5.1 HCVcc-Cre infection, luciferase reporter, 44 h; Potency, µM (doses to about 41.8 µM), for the others: top-dose activity change, negative = inhibition, actives largely listed as inhibitors; AID 651820, 2012; active = well fitted inhibition curve with a large enough effect; inconclusive = small, poorly fitted or top-dose-only effect, or another doubt; inactive = no such curve, though single readings can be large or run the other way
#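 Seed cells (1,000/well) for 4 h; treat with compound and infect with HCVcc-Cre, moi about 0.5. Incubate 44 h, then detect luciferase activity.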
# An asterisk follows results filed as active; i = inactive; ? = inconclusive; . = no result shown; [ ] = remark or other dose. A selection: hits, their analogues and other compounds. The true share with any hit is near 3.3%. % is scaled to controls: 0 for no effect and ±100 for the full control effect; potency is read from the fitted curve at half-maximal effect.
SMILES,VACV Venus inh,Vaccinia mCherry,HCV inhibitor
C[C@@H]1CN([C@H](C)CO)C(=O)c2cc(Br)cnc2O[C@H]1CN(C)C(=O)Cc1ccncc1,1.3µM*,?,.
Cc1nc(C(=O)NCCO)cc2c1[nH]c1ccccc12,.,.,11µM*
Cc1cc(NCCCCO)n2c(nc3ccccc32)c1C#N,-8%,-7%,?
COc1cc2c(NC3CCN(C(C)C)CC3)nc(N3CCCN(C)CC3)nc2cc1OCCCN1CCCC1,1µM*,0.89µM*,.
O=S(=O)(/C=C/c1ccccc1)N1CCC(n2c(C3CCCO3)nc3cccnc32)CC1 (stereo not drawn),11%,1%,.
Cc1ccc(S(=O)(=O)N2CCCN(S(=O)(=O)c3ccc4c(c3)OCCO4)CC2)cc1,-9%,-9%,-28%
COc1cc(/C=C/C(=O)O)cc(OC)c1,-6%,-11%,16%
CCOC(=O)C1CCN(C(=O)CSc2n[nH]c(-c3ccc(OC)cc3)n2)CC1,-6%,-12%,.
N#Cc1cccc(NC(=O)CSc2ccccc2)c1,-7%,-4%,-24%
O=[N+]([O-])c1ccc(N2CCN(S(=O)(=O)c3ccc(Cl)cc3)CC2)cc1NCc1cccnc1,-3%,-10%,3%
COC(=O)[C@@H]1C[C@H](NC(=O)c2cc(C(F)(F)F)ccc2Cl)CN1Cc1cccc(O)c1,8%,-6%,.
O=C(C[n+]1cc(-c2ccccc2)n2c1CCC2)Nc1nc(-c2ccc(F)cc2)cs1,-9%,i,0.71µM*
CCN(CC)c1ccc(NC(=O)c2cnccn2)cc1S(=O)(=O)Nc1ccc(OC)cc1,?,-19%,8.9µM*
Cc1[nH]c2ccccc2c1/C=N/NC(=O)c1cc(-c2ccccc2)n[nH]1,-8%[7.34 µM],-16%[7.34 µM],?
COc1cc2c(cc1NC(=O)CSc1nnnn1-c1ccccc1)oc1ccccc12,-7%,.,-6%
Cc1cccc(NC(=O)CN2C(=O)CSc3ccc(S(=O)(=O)N4CCCC4)cc32)c1C,-8%,-2%,.
C#CCOCCOCCOCCNc1nc(N2CCN(C(=O)CCCCCCCCCCNC(=O)[C@H](CCCCN)n3cc(CCCC(=O)O)nn3)CC2)nc(N2CCN(C(=O)CCCCCCCCCCNC(=O)[C@@H]([C@H](C)O)n3cc(C)nn3)CC2)n1,-8%,-11%,-3%
Cc1ccc2nc(-c3ccc(C)c(NC(=O)COc4ccccc4Cl)c3)oc2c1,-12%,-3%,.
CCN1CCN(C(=S)Nc2ccc3nc(N4CCN(C)CC4)cc(C)c3c2)CC1,13%,-25%,?
COc1ccc(Cl)cc1NC(=O)Nc1cccc([N+](=O)[O-])c1C,-13%,-24%[1.46 µM],16µM*
CC1(C)Oc2ccc3ccc(=O)oc3c2[C@@H](O)[C@@H]1O,4%,-12%,12%
CC(C)(O)CCc1c(-c2ccc(O)cc2O)oc2c3c(cc(O)c2c1=O)OC(C)(C)C=C3,-10%,-27%,13µM*
O=S(=O)(c1ccc(OC(F)(F)F)cc1)N1CCN(c2nc(-c3cccs3)nc3ccccc23)CC1,-21%,-4%,.
COc1ccc(/C=C2\CCc3ccccc3C2=O)cc1O,?,11µM*,-9%
O=C(c1cccc(N2CCCC2=O)c1)N1CCC(Oc2cccc(CN3CCN(c4ccccn4)CC3)c2)CC1,-15%,?,.
SMILES,VACV Venus inh,Vaccinia mCherry,HCV inhibitor
NS(=O)(=O)c1ccc(CCNc2ncnc3sccc23)cc1,.,.,5.6µM*
CN(C)c1cc(O)c(C(=S)Nc2ccccc2)c(N(C)C)c1,-4%,-5%,11µM*
O=C(CSc1nc2ccccc2c(=O)[nH]1)Nc1ccc(C(=O)O)cc1,-8%,-4%,11%
Cc1cc(C)nc(N2CCC(C(=O)N3CCN(c4cc(Cl)ccc4C)CC3)CC2)n1,.,.,13µM*
C/C(=N\NC(=O)CCCNc1ccc(C)cc1)c1ccccn1,?,11µM*,?
Nc1ccc(C(=O)NN2C(=O)[C@H](Cl)C2c2ccc(Cl)cc2)cc1 (stereo partly drawn),?,?,10µM*
Cc1ccc(OC(F)F)c(NC(=O)Nc2cccc(C(F)(F)F)c2)c1,.,.,10µM*
Cc1ccc(CNCc2c(C(=O)O)c(C)n(Cc3ccc(C)cc3)c2C)cc1,6%,-5%,.
CCc1ccc(-c2nc(CN3CCC(C(=O)NCc4ccc(F)cc4)CC3)c(C)o2)cc1,.,.,18µM*
O=C(N[C@@H](Cc1ccc(O)cc1)C(=O)O)c1cccnc1,-1%,-5%,13%
COCCNC(=O)c1cc(S(=O)(=O)N2CCC3(CC2)OCCO3)ccc1F,-6%,-8%,.
Cc1nn2c(NCc3cccnc3)c3c(nc2c1-c1ccccc1)CCC3,-10%,-1%,-29%
CC(=O)Nc1nc(COc2ccccc2)cs1,-11%,-13%,16%
CN(C)c1ccc(S(=O)(=O)N2CCCCC2)cc1NC(=O)C1=COCCO1,?,-15%,-7%
Nc1nc(N)nc(-c2ccc(Oc3ccccc3)cc2)n1,-10%,i,7%
COc1ccc(Nc2ncc(C(=O)N3CCC(C(N)=O)CC3)c3ccccc23)cc1,.,.,12%
COc1ccccc1/C=C/C(=O)OCC(=O)c1c[nH]c2ccccc12,-7%,i,?
COc1ccc(NC(=O)CSc2nc(-c3ccco3)cc(C(F)(F)F)n2)cc1,-22%,-26%,.
CC(C)Cn1c(N)c(C(=O)COC(=O)/C=C/c2cccs2)c(=O)n(C)c1=O,-14%,i,4µM*
NS(=O)(=O)c1ccc2c(c1)C(=NO)c1cc(S(N)(=O)=O)ccc1-2,-2%,-24%,-7%
COc1cccc(/C=N/n2c(C)nc3ccccc32)c1OC,.,.,8.9µM*
COc1ccc(Nc2nc(-c3c[nH]c4ccccc34)cs2)cc1,8%,2%,?
C[C@@H]1CN([C@@H](C)CO)S(=O)(=O)c2ccc(Br)cc2O[C@H]1CN(C)Cc1ccccn1,-24%,?,.
CCN(CC)CCNC(=O)c1cnn(-c2nccc(-c3cc4ccccc4o3)n2)c1C,-4%,-14%,.
O=C(Nc1cccc(C(F)(F)F)c1)c1ccc2c(c1)nnn2C1CCCC1,-13%,-16%,.
SMILES,VACV Venus inh,Vaccinia mCherry,HCV inhibitor
O=C(c1cccc(F)c1)N(Cc1cc2cc3c(cc2nc1N1CCOCC1)CCC3)CC1CCCO1 (stereo not drawn),-4%,i,.
COc1cccc(Cn2c(Oc3cccc(C)c3)nc3c2c(=O)n(C)c(=O)n3C)c1,-8%,.,11µM*
CCc1ccc2nc(N(Cc3cccnc3)C(=O)c3cccs3)sc2c1,-14%,-5%,.
COc1ccc(C)cc1NC(=O)NC(C)c1ccncc1 (stereo not drawn),.,.,-24%
COc1ccc(Cl)cc1NC(=O)CSc1nc(N2CCOCC2)nc(N2CCOCC2)n1,-12%,i,?
Cc1cnc(C)c(-c2cccc3c2OC(CNC(=O)C[C@@H]2C[C@@H](C)NC(=S)N2)C3)n1 (stereo partly drawn),3%,-10%,.
CN(C)CCCN(C(=O)/C=C/c1cccs1)c1nc2c(F)cccc2s1,10µM*,10µM*,?
CCC(Sc1nc2ncccc2[nH]1)C(=O)Nc1cccc(OC)c1 (stereo not drawn),-7%,-9%,.
CC1CCCCN1CCNC(=O)c1ccc2c(=O)n(CCc3ccccc3)c(=O)[nH]c2c1 (stereo not drawn),-11%,-14%,11µM*
CN1CCc2c(sc3c2C(=O)NC(c2ccc(OC(=O)c4ccccc4)cc2)N3)C1 (stereo not drawn),-9%[7.34 µM],-16%[7.34 µM],.
